A short description of assay [1]: Primary qHTS for inhibitors of nuclear receptor binding SET domain protein 2 (NSD2) in an RCH-ACV wild type WT cells (2C) (AID 1645877). Further: nearly all actives have a fitted effect of over 70% in size. Further: potency means the concentration at half of the fitted maximal effect.
Assay [2] concerns the target Glutathione peroxidase 1 (Homo sapiens) (UniProt P07203). Briefly: Primary qHTS Assay for Inhibitors of Recombinant Selenoprotein Glutathione Peroxidase 1 (GPX1) (AID 1845191). Further: nearly all actives have a fitted effect of over 65% in size. Further: potency means the concentration at half of the fitted maximal effect. Summed up: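 10 nM GPX1 + cpd, 30 min RT; start w/ 1 mM GSH, 0.5 mM cumene hydroperoxide, 0.5 mM NADPH, 100 nM GR, 0.01% BSA; buffer 50 mM Tris-HCl pH 7.5, 2 mM EDTA, 150 mM NaCl; Fl 340/450, 0 & 15 min.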
In general terms: qHTS replaces the single test concentration by a dilution series.

For assay [3], the target named is Phospholipid hydroperoxide glutathione peroxidase GPX4 (Homo sapiens) (UniProt P36969). The assay is described as follows: Primary qHTS Assay for Inhibitors of Recombinant Selenoprotein Glutathione Peroxidase 4 (GPX4) (AID 1845192). Further: nearly all actives have a fitted effect of over 65% in size. Further: potency means the concentration at half of the fitted maximal effect. Summed up: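 NADPH consumption, followed by fluorescence at 340/450 nm between 0 and 15 min, reports GPX4 activity via coupled glutathione reductase (100 nM). Enzyme 200 nM was pre-exposed to compound 30 min; 0.5 mM cumene hydroperoxide and 1 mM GSH served as substrates.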
Sequence of Phospholipid hydroperoxide glutathione peroxidase GPX4 (Homo sapiens) (P36969 whole entry, looked up): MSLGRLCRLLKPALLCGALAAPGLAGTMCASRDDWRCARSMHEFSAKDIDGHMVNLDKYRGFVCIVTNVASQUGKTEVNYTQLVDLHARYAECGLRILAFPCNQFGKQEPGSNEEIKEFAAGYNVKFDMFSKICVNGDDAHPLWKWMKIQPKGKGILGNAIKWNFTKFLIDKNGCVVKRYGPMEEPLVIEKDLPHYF

The target in assay [4] is Luciferin 4-monooxygenase (Photinus pyralis) (UniProt P08659). The assay is described as follows: Primary firefly luciferase (FLuc) qHTS assay for identification of artifact compounds. (AID 1845220). Further: nearly all actives have a fitted effect of over 60% in size. Summed up: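 FLuc 10 nM; luciferin 10 uM; ATP 10 uM; Tris-acetate pH 7.6, Mg-acetate 10 mM; 15 min RT preincubation; 5 min reaction; luminescence.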
A short description of assay [5]: Primary fluorescence-based thiol-reactive (MSTI) qHTS assay for identification of artifact compounds. (AID 1845221). Further: nearly all actives have a fitted effect of over 65% in size. Further: potency means the concentration at half of the fitted maximal effect. Summed up: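 qHTS titration of compound; 4 uM MSTI, PBS pH 7.4, 2% DMSO; 1 h RT, dark; fluorescence 525/598 nm; normalized to Acetyl-MSTI and MSTI; 4-parameter Hill fit.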
The subject of assay [6] is Nanoluciferase (engineered Oplophorus gracilirostris luciferase). The assay is described as follows: Primary Nanoluciferase (NLuc) qHTS assay for identification of artifact compounds. (AID 1845222).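 Further: NLuc secreted into diluted conditioned medium of S16 cells; series mostly up to about 54 µM.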 Summed up: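 NLuc from S16 cell medium (1:55) plus test compounds, 15 min, room temperature. Luminescence after Nano-Glo (1:100) addition, 5 min.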
A short description of assay [7]: Primary redox qHTS assay for identification of artifact compounds. (AID 1845223). Summed up: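 Amplex Red (25 uM) and HRP (250 mU/mL) in HBSS, with compounds for 15 min, then 250 uM DTT for 30 min, room temperature, dark. Fluorescence 525/598 nm read; normalized to DMSO and 10 uM DA3003; Hill fit.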

Where “and” joins values, the source holds several entries; their conditions need not be identical. Equal entries are not always repeated. Unmarked numbers belong to inactive results. Records with an inconclusive call do not appear. Calls of active or inactive are those of the source. The call rests on the fitted dose curve; in most records, active means well fitted curve in the direction sought with a large enough effect; inconclusive means small, poorly fitted or top-dose-only effect, or another doubt; inactive means no such curve, though single readings can be large; an effect the other way counts as inactive or inconclusive. Where a SMILES comes first, the peptide text is derived from it. [ ]: non-standard residue; d: D form. ξ: configuration not given here. ξPhe(βξ-Me) = CC(c1ccccc1)C(N)C(=O)O; GABA = NCCCC(=O)O

Sequence of Glutathione peroxidase 1 (Homo sapiens) (P07203 whole entry, looked up): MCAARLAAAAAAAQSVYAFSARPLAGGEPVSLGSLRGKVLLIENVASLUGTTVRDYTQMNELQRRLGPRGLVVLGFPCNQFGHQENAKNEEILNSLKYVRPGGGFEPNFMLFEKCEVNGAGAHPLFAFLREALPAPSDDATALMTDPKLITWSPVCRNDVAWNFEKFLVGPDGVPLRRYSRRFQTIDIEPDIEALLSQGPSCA

On to `CC(C)c1nnc(-c2ccc(-c3ccccc3)nc2)n1-c1cccc2nonc12`, for which the Potency result in assay [1], in assay [2], in assay [3], in assay [4], in assay [5] and in assay [6] was “inactive” throughout. The Potency result in assay [7] was “inactive”.
Consider `Cc1cccc(S(=O)(=O)N2CCC[C@@H]2CCN2CCC(C)CC2)c1`, for which the Potency entry in assay [1], in assay [2], in assay [3], in assay [4], in assay [5] and in assay [6] was “inactive” throughout. In assay [7], the Potency entry is “inactive”.
For the molecule `CC1NC(=O)CCCNC(=O)C(Cc2c[nH]c3ccccc23)NC(=O)C(C)NC(=O)C(C(C)C)NC(=O)C(C(C)c2ccccc2)NC(=O)C(C(C)C)NC1=O` (stereo not drawn) (cyclo([GABA]AV[ξPhe(βξ-Me)]VAW); configuration not given here), the Potency result in assay [1], in assay [2], in assay [3], in assay [4], in assay [5] and in assay [6] was “inactive” throughout. The Potency entry in assay [7] was “inactive”.
Take `COc1ccc(CCO[C@@H]2CCCC[C@H]2N2CC[C@@H](O)C2)cc1OC`: the Potency entry in assay [1], in assay [2], in assay [3], in assay [4], in assay [5] and in assay [6] was “inactive” each time. The Potency entry in assay [7] was “inactive”.
Consider `COc1cc2occc2c(O[C@@H]2O[C@H](CO)[C@@H](O)[C@H](O)[C@H]2O)c1CCC(=O)O`, for which the Potency result in assay [1], in assay [4], in assay [6] and in assay [7] was “inactive” each time. The Potency was 11.1 µM (active) in assay [2], 11.1 µM (active) in assay [3] and 5.19 µM (active) in assay [5].
Regarding `CC(C)(C)Nc1nc2cc(Cl)c(Cl)cc2nc1S(C)(=O)=O`, the Potency in assay [1] was 409 nM (active). The Potency entry in assay [2], in assay [3], in assay [4], in assay [5], in assay [6] and in assay [7] was “inactive” in each case.
With `COCCN1CCN(Cc2ccc(-c3n[nH]c4c3C(=O)c3c(NC(=O)NN5CCOCC5)cccc3-4)cc2)CC1`, in assay [1], the Potency was 36.5 nM (active) and 52.5 nM (active). Moreover, the Potency result in assay [2], in assay [3], in assay [4], in assay [5], in assay [6] and in assay [7] was “inactive” each time.
On to `CCCCNc1ncc2c(-c3ccc(F)cc3)nn(CC3CCC(N)CC3)c2n1` (stereo unspecified), for which the Potency in assay [1] was 1620 nM (active). Besides, the Potency result in assay [2], in assay [3], in assay [4], in assay [5], in assay [6] and in assay [7] was “inactive” each time.
As for `CC(C(O)/C=C/C(C)(C)O)C1CCC2(C)C3C(=O)C=C4C(CCC(O)C4(C)C)C3(C)CCC12C` (stereo unspecified), the Potency result in assay [1], in assay [2], in assay [3], in assay [4], in assay [5] and in assay [6] was “inactive” each time. Also, the Potency entry in assay [7] was “inactive”.
As for `C[C@@H]1CC[C@]2(C(=O)O)CC[C@]3(C)C(=CCC4[C@@]5(C)CC[C@H](O)C(C)(C)C5C(O)C[C@]43C)[C@@H]2[C@]1(C)O` (stereo partly specified), the Potency result in assay [1], in assay [2], in assay [3], in assay [4], in assay [6] and in assay [7] was “inactive” throughout. The Potency in assay [5] was 13 µM (active).
Turning to `CC1=C(C(=O)O)/C(=C\CO[C@@H]2O[C@H](CO)[C@@H](O)[C@H](O)[C@H]2O)C(OC(=O)/C=C\c2ccc(O)cc2)C1` (stereo partly specified), the Potency result in assay [1], in assay [2], in assay [3], in assay [4], in assay [6] and in assay [7] was “inactive” throughout. Moreover, the Potency in assay [5] is 4.62 µM (active).
With `CC1=C(C)C(=O)OC(C(C)C2CCC3C4C5OC5C5(O)CC(OC6OC(CO)C(OC7OC(C)C(O)C(O)C7O)C(O)C6O)CC(O)C5(C)C4CCC23C)C1` (stereo unspecified), the Potency result in assay [1], in assay [2], in assay [3], in assay [4], in assay [5] and in assay [6] was “inactive” in each case. In addition, in assay [7], the Potency entry was “inactive”.
As for `COc1ccc(Oc2cc(C)c(-c3csc(NC(=O)c4ccncc4)n3)c(C)c2)cc1`, the Potency in assay [1] was 916 nM (active). Also, the Potency entry in assay [2], in assay [3], in assay [4], in assay [5], in assay [6] and in assay [7] was “inactive” throughout.
In the case of `CC1(C)CCCC2(C)C(C(=O)O)=CCC12` (stereo unspecified), the Potency result in assay [1], in assay [2], in assay [3], in assay [4], in assay [5] and in assay [6] was “inactive” each time. The Potency entry in assay [7] was “inactive”.
As for `CC1CCC2(C(=O)O)CCC3(C)C(=CCC4C5(C)CCC(OC(=O)/C=C/c6ccccc6)C(C)(C)C5CCC43C)C2C1C` (stereo unspecified), the Potency entry in assay [1], in assay [2], in assay [3], in assay [4], in assay [5] and in assay [6] was “inactive” throughout. For the same molecule, in assay [7], the Potency entry is “inactive”.
Regarding `OC[C@H]1O[C@@H](OC(CCCCc2ccc(O)cc2)CCc2ccc(O)cc2)[C@H](O)[C@@H](O)[C@@H]1O` (stereo partly specified), the Potency result in assay [1], in assay [2], in assay [3], in assay [4], in assay [5] and in assay [6] was “inactive” throughout. For the same molecule, the Potency entry in assay [7] was “inactive”.
For `CC1(C)CC[C@]2(C(=O)O)CC[C@]3(C)C(=CCC4[C@@]5(C)CC[C@H](O[C@@H]6O[C@H](CO)[C@@H](O)[C@H](O)[C@H]6O[C@@H]6O[C@H](CO)[C@@H](O)[C@H](O)[C@H]6O)[C@@](C)(CO)C5CC[C@]43C)[C@@H]2C1` (stereo partly specified), the Potency result in assay [1], in assay [2], in assay [3], in assay [4], in assay [5] and in assay [6] was “inactive” throughout. The Potency entry in assay [7] was “inactive”.
As for `Cc1c(NC(=O)c2cc(C(N)=O)nc3cc(F)ccc23)c(C(F)(F)F)nn1Cc1ccc(C#N)cc1`, the Potency entry in assay [1], in assay [2], in assay [3], in assay [4], in assay [5] and in assay [6] was “inactive” throughout. Further, the Potency entry in assay [7] is “inactive”.

For the origin of these results see PubChem BioAssay (NCATS).
